{
  "source": "paper PMC12820563",
  "about": "“FoxP3 forms a head-to-head dimer in vivo and stabilizes its multimerization on adjacent microsatellites”",
  "note": "The full ranking holds about 16,000 sequences; the median of “rpm ratio (pull-down/input)” is about 0.5, and the highest 2% start at about 5.5. The full list was thinned out, with the highest values kept by preference.",
  "data": [
    {"molecular_target": "T1, MBP-FoxP3dN (Mus musculus, UniProt Q99JB6 188-423)", "T1 sequence": "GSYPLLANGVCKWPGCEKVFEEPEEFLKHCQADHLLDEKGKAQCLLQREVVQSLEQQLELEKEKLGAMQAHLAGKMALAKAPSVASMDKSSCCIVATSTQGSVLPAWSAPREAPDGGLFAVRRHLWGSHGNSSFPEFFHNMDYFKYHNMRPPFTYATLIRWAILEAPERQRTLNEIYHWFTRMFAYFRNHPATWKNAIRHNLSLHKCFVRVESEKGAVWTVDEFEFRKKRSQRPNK", "assay": "PD-seq (MBP pull-down with sequencing); 20 mM Tris-HCl pH 7.5, 100 mM NaCl, 1.5 mM MgCl2, 0.4 uM protein, 0.1 uM dsDNA library, 30 min, room temperature, amylose pull-down; high values mean tight binding", "conditions": "protein: recombinant; tags: His6-MBP; chain copies: 2; dsDNA, one strand shown", "summary_of_the_method": "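Binding is the reads-per-million enrichment of pull-down relative to input, pooled across replicates. For this, 0.4 µM His6-MBP-tagged mouse FoxP3 or FoxP1 fragment lacking the N-terminus, made in E. coli, was incubated with 0.1 µM Klenow-filled double-stranded degenerate DNA library for 30 min at room temperature in Tris pH 7.5 buffer with NaCl and MgCl2. Complexes bound to amylose resin were washed three times before proteinase K released the DNA for PCR barcoding and Illumina sequencing.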", "values": [
      {"sequence": "GATGATTGTTCTCCCAGCTGATGAATTTGAGTTATCGAGTAAACAAATTTTCCTAATCTTTCTGTTCAAGCGCCATCTAC", "binding signal": "0.953 RPM ratio (pull-down/input)"},
      {"sequence": "GATGATTGTTCTCCCAGCTGATGAATTCTGTGCATCGAGTAAACAAATTTTCCTAATCTTTCTGTTCAAGCGCCATCTAC", "binding signal": "1.52 RPM ratio (pull-down/input)"},
      {"sequence": "GATGATTGTTCTCCCAGCTGATGAATTTATCTCCTCGAGTAAACAAATTTTCCTAATCTTTCTGTTCAAGCGCCATCTAC", "binding signal": "0.631 RPM ratio (pull-down/input)"},
      {"sequence": "GATGATTGTTCTCCCAGCTGATGAATTTGTTCTCTCGAGTAAACAAATTTTCCTAATCTTTCTGTTCAAGCGCCATCTAC", "binding signal": "2.14 RPM ratio (pull-down/input)"},
      {"sequence": "GATGATTGTTCTCCCAGCTGATGAATTTTGTACGTCGAGTAAACAAATTTTCCTAATCTTTCTGTTCAAGCGCCATCTAC", "binding signal": "1.18 RPM ratio (pull-down/input)"},
      {"sequence": "GATGATTGTTCTCCCAGCTGATGAATTGAGCATCTCGAGTAAACAAATTTTCCTAATCTTTCTGTTCAAGCGCCATCTAC", "binding signal": "6.26 RPM ratio (pull-down/input)"},
      {"sequence": "GATGATTGTTCTCCCAGCTGATGAATTTTGTTGATCGAGTAAACAAATTTTCCTAATCTTTCTGTTCAAGCGCCATCTAC", "binding signal": "7.34 RPM ratio (pull-down/input)"},
      {"sequence": "GATGATTGTTCTCCCAGCTGATGAATTCACTCAATCGAGTAAACAAATTTTCCTAATCTTTCTGTTCAAGCGCCATCTAC", "binding signal": "0.294 RPM ratio (pull-down/input)"},
      {"sequence": "GATGATTGTTCTCCCAGCTGATGAATTATGCGCGTCGAGTAAACAAATTTTCCTAATCTTTCTGTTCAAGCGCCATCTAC", "binding signal": "3.33 RPM ratio (pull-down/input)"},
      {"sequence": "GATGATTGTTCTCCCAGCTGATGAATTTAATTTGTCGAGTAAACAAATTTTCCTAATCTTTCTGTTCAAGCGCCATCTAC", "binding signal": "3.39 RPM ratio (pull-down/input)"},
      {"sequence": "GATGATTGTTCTCCCAGCTGATGAATTCGCATTCTCGAGTAAACAAATTTTCCTAATCTTTCTGTTCAAGCGCCATCTAC", "binding signal": "4.89 RPM ratio (pull-down/input)"},
      {"sequence": "GATGATTGTTCTCCCAGCTGATGAATTGTTGCAATCGAGTAAACAAATTTTCCTAATCTTTCTGTTCAAGCGCCATCTAC", "binding signal": "5.54 RPM ratio (pull-down/input)"},
      {"sequence": "GATGATTGTTCTCCCAGCTGATGAATTTTATTGTTCGAGTAAACAAATTTTCCTAATCTTTCTGTTCAAGCGCCATCTAC", "binding signal": "6.02 RPM ratio (pull-down/input)"},
      {"sequence": "GATGATTGTTCTCCCAGCTGATGAATTCTATTAATCGAGTAAACAAATTTTCCTAATCTTTCTGTTCAAGCGCCATCTAC", "binding signal": "0.561 RPM ratio (pull-down/input)"},
      {"sequence": "GATGATTGTTCTCCCAGCTGATGAATTATCTGTATCGAGTAAACAAATTTTCCTAATCTTTCTGTTCAAGCGCCATCTAC", "binding signal": "0.545 RPM ratio (pull-down/input)"},
      {"sequence": "GATGATTGTTCTCCCAGCTGATGAATTGTATGTTTCGAGTAAACAAATTTTCCTAATCTTTCTGTTCAAGCGCCATCTAC", "binding signal": "3.89 RPM ratio (pull-down/input)"},
      {"sequence": "GATGATTGTTCTCCCAGCTGATGAATTAAGCATCTCGAGTAAACAAATTTTCCTAATCTTTCTGTTCAAGCGCCATCTAC", "binding signal": "6.6 RPM ratio (pull-down/input)"},
      {"sequence": "GATGATTGTTCTCCCAGCTGATGAATTATGATTTTCGAGTAAACAAATTTTCCTAATCTTTCTGTTCAAGCGCCATCTAC", "binding signal": "1.8 RPM ratio (pull-down/input)"},
      {"sequence": "GATGATTGTTCTCCCAGCTGATGAATTTCCGCATTCGAGTAAACAAATTTTCCTAATCTTTCTGTTCAAGCGCCATCTAC", "binding signal": "6.24 RPM ratio (pull-down/input)"},
      {"sequence": "GATGATTGTTCTCCCAGCTGATGAATTATGCTGTTCGAGTAAACAAATTTTCCTAATCTTTCTGTTCAAGCGCCATCTAC", "binding signal": "3.42 RPM ratio (pull-down/input)"},
      {"sequence": "GATGATTGTTCTCCCAGCTGATGAATTAAATTTCTCGAGTAAACAAATTTTCCTAATCTTTCTGTTCAAGCGCCATCTAC", "binding signal": "0.664 RPM ratio (pull-down/input)"},
      {"sequence": "GATGATTGTTCTCCCAGCTGATGAATTTGCTGACTCGAGTAAACAAATTTTCCTAATCTTTCTGTTCAAGCGCCATCTAC", "binding signal": "5.1 RPM ratio (pull-down/input)"},
      {"sequence": "GATGATTGTTCTCCCAGCTGATGAATTGTGTTTCTCGAGTAAACAAATTTTCCTAATCTTTCTGTTCAAGCGCCATCTAC", "binding signal": "4.32 RPM ratio (pull-down/input)"},
      {"sequence": "GATGATTGTTCTCCCAGCTGATGAATTGCGCTCATCGAGTAAACAAATTTTCCTAATCTTTCTGTTCAAGCGCCATCTAC", "binding signal": "1.24 RPM ratio (pull-down/input)"},
      {"sequence": "GATGATTGTTCTCCCAGCTGATGAATTGATTGTCTCGAGTAAACAAATTTTCCTAATCTTTCTGTTCAAGCGCCATCTAC", "binding signal": "2.86 RPM ratio (pull-down/input)"},
      {"sequence": "GATGATTGTTCTCCCAGCTGATGAATTATTGGAGTCGAGTAAACAAATTTTCCTAATCTTTCTGTTCAAGCGCCATCTAC", "binding signal": "0.296 RPM ratio (pull-down/input)"},
      {"sequence": "GATGATTGTTCTCCCAGCTGATGAATTCTGGCATTCGAGTAAACAAATTTTCCTAATCTTTCTGTTCAAGCGCCATCTAC", "binding signal": "4.83 RPM ratio (pull-down/input)"},
      {"sequence": "GATGATTGTTCTCCCAGCTGATGAATTTAAGCATTCGAGTAAACAAATTTTCCTAATCTTTCTGTTCAAGCGCCATCTAC", "binding signal": "5.65 RPM ratio (pull-down/input)"},
      {"sequence": "GATGATTGTTCTCCCAGCTGATGAATTCTGTATGTCGAGTAAACAAATTTTCCTAATCTTTCTGTTCAAGCGCCATCTAC", "binding signal": "4.95 RPM ratio (pull-down/input)"},
      {"sequence": "GATGATTGTTCTCCCAGCTGATGAATTACCAGGCTCGAGTAAACAAATTTTCCTAATCTTTCTGTTCAAGCGCCATCTAC", "binding signal": "0.357 RPM ratio (pull-down/input)"},
      {"sequence": "GATGATTGTTCTCCCAGCTGATGAATTGCAGTGCTCGAGTAAACAAATTTTCCTAATCTTTCTGTTCAAGCGCCATCTAC", "binding signal": "0.811 RPM ratio (pull-down/input)"},
      {"sequence": "GATGATTGTTCTCCCAGCTGATGAATTAGTTAGGTCGAGTAAACAAATTTTCCTAATCTTTCTGTTCAAGCGCCATCTAC", "binding signal": "1.51 RPM ratio (pull-down/input)"}
    ]}
  ]
}
